From publication PMC7862700, “An all-to-all approach to the identification of sequence-specific readers for epigenetic DNA modifications on cytosine”

What was measured:
Assay in all cases: DAPPL (digital affinity profiling via proximity ligation, sequencing); 10 mM Tris-HCl pH 7.5, 50 mM NaCl, 1 mM DTT, 4% glycerol, room temperature, 30 min; GST-TFs on glutathione beads, 16-mer random dsDNA library, 0.1% formaldehyde crosslink after washing; high values mean tight binding
Conditions in all cases: protein: recombinant; tags: N-terminal GST; dsDNA, one strand shown
FEV = molecular target: T1, FEV (Homo sapiens, UniProt Q99581 1-238)
T1 sequence: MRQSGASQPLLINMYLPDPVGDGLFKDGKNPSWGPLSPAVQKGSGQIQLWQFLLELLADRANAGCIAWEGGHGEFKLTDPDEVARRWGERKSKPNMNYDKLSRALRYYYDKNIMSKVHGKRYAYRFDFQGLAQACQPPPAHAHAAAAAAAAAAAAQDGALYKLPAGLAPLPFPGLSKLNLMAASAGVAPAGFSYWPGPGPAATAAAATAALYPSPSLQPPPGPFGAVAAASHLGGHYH
Procedure, shortened: (§1)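 The binding signal reported is, for every hexamer, its read frequency for a factor over its read frequency for the tag-only sample. Reads came from pools of yeast-expressed, GST-fused human transcription factors on glutathione beads, barcoded with DNA and mixed with that sample, which were incubated with 200 nmole of a random double-stranded 16-mer DNA library in Tris/NaCl/DTT/glycerol buffer at room temperature for 30 min. After washing, the pools were crosslinked with 0.1% formaldehyde, proximity-ligated with BsaI/T4 ligase for 1 h at 37 °C, PCR-amplified and sequenced on an Illumina NextSeq500.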

ETV5 = ETV5 (Homo sapiens, UniProt P41161 1-510)
Procedure, shortened: as §1

SPIC = molecular target: T2, SPIC (Homo sapiens, UniProt Q8N5J4 1-248)
T2 sequence: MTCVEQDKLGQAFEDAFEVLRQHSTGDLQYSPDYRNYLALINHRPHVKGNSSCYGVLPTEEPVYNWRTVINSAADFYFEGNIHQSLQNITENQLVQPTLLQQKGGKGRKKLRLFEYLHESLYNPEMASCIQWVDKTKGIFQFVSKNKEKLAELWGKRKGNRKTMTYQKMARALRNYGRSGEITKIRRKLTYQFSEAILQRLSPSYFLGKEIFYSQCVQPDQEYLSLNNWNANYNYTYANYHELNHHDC
Procedure, shortened: as §1

ELF4 = ELF4 (Homo sapiens, UniProt Q99607 1-663)
Procedure, shortened: as §1

ELK4 = molecular target: T3, ELK4 (Homo sapiens, UniProt P28324-2 1-405)
T3 sequence: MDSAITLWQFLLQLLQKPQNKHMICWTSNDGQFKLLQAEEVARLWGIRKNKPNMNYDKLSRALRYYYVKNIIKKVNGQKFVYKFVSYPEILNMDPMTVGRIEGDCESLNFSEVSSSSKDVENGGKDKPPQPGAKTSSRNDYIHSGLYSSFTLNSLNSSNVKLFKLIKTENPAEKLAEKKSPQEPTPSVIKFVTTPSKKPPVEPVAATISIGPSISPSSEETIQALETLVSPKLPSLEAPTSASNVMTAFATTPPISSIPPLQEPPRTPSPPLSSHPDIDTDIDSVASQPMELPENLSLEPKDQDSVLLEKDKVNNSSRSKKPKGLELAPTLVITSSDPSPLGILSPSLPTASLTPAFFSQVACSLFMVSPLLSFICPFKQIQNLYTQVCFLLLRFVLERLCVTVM
Procedure, shortened: as §1

ETV2 = molecular target: T4, ETV2 (Homo sapiens, UniProt O00321 1-342)
T4 sequence: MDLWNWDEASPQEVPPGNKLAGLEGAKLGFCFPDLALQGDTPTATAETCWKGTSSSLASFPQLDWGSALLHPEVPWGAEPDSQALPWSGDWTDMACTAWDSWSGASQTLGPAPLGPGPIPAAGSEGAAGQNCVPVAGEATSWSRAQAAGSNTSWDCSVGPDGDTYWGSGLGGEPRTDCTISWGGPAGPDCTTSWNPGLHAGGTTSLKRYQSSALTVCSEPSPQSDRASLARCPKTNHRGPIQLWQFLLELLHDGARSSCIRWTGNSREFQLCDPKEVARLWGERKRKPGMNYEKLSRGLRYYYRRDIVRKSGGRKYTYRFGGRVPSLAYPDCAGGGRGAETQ
Procedure, shortened: as §1

ELF3 = molecular target: T5, ELF3 (Homo sapiens, UniProt P78545 1-371)
T5 sequence: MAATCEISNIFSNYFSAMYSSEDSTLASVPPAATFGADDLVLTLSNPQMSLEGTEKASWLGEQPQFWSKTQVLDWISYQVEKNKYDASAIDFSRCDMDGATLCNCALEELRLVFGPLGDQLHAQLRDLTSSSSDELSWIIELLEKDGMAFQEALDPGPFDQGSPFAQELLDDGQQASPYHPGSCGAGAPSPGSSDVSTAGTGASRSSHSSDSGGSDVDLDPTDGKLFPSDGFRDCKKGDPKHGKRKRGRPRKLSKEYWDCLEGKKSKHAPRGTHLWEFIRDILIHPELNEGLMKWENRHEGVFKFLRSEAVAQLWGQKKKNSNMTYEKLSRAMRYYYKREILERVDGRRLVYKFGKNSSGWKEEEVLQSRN
Procedure, shortened: as §1

ETV1 = ETV1 (Homo sapiens, UniProt P50549 1-477)
Procedure, shortened: as §1

ERF = molecular target: T6, ERF (Homo sapiens, UniProt P50548 1-548)
T6 sequence: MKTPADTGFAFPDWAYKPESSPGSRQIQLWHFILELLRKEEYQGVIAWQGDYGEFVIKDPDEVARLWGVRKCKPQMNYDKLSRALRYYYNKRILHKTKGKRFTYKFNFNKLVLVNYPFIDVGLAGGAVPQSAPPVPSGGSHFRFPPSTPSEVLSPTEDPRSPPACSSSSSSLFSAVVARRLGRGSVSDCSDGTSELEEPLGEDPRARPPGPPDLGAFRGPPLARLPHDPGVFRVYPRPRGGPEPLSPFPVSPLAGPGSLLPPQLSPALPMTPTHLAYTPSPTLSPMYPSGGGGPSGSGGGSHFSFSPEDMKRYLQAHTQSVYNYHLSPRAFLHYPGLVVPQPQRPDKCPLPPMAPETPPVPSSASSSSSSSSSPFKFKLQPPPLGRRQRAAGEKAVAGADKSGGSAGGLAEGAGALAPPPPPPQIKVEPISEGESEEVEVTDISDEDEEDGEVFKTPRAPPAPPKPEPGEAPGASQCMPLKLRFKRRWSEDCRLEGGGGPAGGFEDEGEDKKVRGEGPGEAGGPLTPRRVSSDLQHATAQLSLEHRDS
Procedure, shortened: as §1

ETV3L = molecular target: T7, ETV3L (Homo sapiens, UniProt Q6ZN32 1-361)
T7 sequence: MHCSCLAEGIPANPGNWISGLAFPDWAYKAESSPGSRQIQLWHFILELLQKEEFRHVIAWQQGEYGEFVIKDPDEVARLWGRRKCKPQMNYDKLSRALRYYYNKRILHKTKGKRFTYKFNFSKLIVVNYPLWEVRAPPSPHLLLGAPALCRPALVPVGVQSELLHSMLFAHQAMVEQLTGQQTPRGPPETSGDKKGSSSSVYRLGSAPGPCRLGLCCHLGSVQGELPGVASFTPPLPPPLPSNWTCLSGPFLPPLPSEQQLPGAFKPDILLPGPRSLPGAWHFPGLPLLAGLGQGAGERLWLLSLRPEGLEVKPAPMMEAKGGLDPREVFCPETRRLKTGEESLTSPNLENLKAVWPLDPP
Procedure, shortened: as §1

ETS2 = molecular target: T8, ETS2 (Homo sapiens, UniProt P15036 1-469)
T8 sequence: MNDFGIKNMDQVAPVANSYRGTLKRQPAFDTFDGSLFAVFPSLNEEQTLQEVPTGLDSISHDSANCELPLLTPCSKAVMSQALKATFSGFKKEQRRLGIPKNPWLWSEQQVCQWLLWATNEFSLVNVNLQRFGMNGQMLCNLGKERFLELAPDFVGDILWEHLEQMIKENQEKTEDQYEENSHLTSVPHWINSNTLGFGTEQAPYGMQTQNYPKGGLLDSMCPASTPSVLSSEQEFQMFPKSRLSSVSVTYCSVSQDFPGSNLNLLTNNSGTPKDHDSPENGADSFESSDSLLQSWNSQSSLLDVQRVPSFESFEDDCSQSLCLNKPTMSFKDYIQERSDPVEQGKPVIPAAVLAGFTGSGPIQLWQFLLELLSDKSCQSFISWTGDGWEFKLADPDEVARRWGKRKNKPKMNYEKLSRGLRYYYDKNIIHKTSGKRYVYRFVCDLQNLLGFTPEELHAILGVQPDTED
Procedure, shortened: as §1

SPDEF = molecular target: T9, SPDEF (Homo sapiens, UniProt O95238 1-335)
T9 sequence: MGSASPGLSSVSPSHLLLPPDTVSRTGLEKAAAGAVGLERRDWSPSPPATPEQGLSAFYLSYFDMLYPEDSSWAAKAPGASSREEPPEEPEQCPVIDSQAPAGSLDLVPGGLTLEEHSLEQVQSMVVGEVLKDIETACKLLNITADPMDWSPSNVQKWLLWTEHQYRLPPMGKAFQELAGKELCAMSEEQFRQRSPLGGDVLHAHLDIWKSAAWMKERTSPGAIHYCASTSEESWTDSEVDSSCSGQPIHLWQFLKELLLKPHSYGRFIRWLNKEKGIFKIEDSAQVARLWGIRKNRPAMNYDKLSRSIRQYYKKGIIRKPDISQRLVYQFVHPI
Procedure, shortened: as §1

ETV7 = molecular target: T10, ETV7 (Homo sapiens, UniProt Q9Y603 1-341)
T10 sequence: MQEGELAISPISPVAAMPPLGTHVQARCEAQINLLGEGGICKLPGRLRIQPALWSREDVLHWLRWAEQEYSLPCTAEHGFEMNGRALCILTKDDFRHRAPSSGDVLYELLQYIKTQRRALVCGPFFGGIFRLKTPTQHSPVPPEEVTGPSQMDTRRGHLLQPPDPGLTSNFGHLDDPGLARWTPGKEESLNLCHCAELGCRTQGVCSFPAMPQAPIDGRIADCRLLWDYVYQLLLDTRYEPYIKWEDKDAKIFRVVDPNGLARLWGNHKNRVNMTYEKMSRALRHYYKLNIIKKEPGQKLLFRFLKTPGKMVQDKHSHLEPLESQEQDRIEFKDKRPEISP
Procedure, shortened: as §1

ELF5 = molecular target: T11, ELF5 (Homo sapiens, UniProt Q9UKW6-2 1-255)
T11 sequence: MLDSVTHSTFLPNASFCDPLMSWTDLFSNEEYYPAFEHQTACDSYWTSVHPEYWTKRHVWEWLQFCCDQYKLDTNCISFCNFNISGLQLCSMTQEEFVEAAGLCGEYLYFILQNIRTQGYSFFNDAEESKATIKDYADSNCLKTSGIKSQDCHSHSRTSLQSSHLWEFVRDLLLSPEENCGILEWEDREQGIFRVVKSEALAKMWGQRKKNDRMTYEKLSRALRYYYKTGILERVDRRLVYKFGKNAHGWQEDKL
Procedure, shortened: as §1

ETV3 = molecular target: T12, ETV3 (Homo sapiens, UniProt P41162-2 1-143)
T12 sequence: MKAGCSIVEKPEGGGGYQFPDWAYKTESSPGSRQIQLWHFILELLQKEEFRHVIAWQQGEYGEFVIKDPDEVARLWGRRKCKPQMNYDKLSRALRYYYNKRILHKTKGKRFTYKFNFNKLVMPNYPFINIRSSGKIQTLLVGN
Procedure, shortened: as §1

ETV6 = ETV6 (Homo sapiens, UniProt P41212 1-452)
Procedure, shortened: as §1

Chain of ETV6 (P41212 whole entry): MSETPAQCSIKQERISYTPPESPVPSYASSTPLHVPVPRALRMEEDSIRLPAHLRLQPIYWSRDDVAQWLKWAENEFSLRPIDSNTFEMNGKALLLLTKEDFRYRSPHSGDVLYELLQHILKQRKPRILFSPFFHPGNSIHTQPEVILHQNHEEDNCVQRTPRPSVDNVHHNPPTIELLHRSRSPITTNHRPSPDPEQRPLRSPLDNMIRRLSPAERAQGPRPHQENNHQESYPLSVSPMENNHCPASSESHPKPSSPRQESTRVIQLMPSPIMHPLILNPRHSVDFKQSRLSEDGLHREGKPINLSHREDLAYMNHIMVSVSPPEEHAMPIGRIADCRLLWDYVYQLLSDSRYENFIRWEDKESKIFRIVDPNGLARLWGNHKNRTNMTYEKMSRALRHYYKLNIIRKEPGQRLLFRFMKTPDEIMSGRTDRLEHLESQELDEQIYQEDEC
Chain of ELF4 (Q99607 whole entry): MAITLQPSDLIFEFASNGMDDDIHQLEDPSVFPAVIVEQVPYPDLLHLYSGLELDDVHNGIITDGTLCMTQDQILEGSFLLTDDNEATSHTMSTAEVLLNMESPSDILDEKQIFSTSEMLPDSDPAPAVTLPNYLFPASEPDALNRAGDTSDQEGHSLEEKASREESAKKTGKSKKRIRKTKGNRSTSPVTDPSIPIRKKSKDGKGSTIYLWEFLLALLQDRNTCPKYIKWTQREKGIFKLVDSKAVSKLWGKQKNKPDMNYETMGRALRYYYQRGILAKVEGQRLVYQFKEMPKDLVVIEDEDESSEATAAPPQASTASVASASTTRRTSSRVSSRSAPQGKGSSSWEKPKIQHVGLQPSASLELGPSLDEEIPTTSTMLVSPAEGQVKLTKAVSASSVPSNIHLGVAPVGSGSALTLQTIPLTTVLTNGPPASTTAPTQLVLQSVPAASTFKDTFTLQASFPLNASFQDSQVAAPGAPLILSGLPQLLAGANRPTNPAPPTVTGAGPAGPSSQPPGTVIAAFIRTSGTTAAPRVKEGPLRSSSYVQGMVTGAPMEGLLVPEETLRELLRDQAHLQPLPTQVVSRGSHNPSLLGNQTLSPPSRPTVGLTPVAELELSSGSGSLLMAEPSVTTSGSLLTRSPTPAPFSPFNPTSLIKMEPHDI
Chain of ETV1 (P50549 whole entry): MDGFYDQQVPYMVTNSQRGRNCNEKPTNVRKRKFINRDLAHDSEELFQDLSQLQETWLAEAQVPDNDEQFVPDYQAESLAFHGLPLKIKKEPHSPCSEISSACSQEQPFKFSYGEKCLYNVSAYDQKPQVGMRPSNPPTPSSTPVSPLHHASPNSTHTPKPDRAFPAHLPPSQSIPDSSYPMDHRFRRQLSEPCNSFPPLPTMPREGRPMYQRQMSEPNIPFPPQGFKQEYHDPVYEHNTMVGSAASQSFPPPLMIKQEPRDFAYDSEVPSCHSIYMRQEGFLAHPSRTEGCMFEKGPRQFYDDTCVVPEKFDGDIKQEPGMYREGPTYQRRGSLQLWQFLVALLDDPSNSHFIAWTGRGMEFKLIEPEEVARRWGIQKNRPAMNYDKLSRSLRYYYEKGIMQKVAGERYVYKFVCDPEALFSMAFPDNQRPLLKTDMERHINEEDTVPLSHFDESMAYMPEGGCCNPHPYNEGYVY
Chain of ETV5 (P41161 whole entry): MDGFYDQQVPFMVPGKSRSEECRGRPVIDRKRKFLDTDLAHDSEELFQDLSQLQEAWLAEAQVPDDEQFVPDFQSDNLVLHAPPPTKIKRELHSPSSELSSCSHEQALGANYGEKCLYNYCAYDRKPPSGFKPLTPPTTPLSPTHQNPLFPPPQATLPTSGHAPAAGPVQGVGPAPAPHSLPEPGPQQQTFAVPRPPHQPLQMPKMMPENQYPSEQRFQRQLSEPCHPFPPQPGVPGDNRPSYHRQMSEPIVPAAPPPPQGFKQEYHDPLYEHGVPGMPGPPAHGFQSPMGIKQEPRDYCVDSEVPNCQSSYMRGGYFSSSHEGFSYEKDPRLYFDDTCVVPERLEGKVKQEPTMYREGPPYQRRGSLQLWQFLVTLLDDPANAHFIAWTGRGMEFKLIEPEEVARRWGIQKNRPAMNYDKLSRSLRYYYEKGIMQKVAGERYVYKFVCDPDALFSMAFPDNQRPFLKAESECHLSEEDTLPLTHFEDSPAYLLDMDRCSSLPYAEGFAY

Sequence | binding signal (FEV) | binding signal (ETV5) | binding signal (SPIC) | binding signal (ELF4) | binding signal (ELK4) | binding signal (ETV2) | binding signal (ELF3) | binding signal (ETV1) | binding signal (ERF) | binding signal (ETV3L) | binding signal (ETS2) | binding signal (SPDEF) | binding signal (ETV7) | binding signal (ELF5) | binding signal (ETV3) | binding signal (ETV6)
ACTGAC | 1.26 fold enrichment (6-mer frequency, TF over GST control) | 1.19 fold enrichment (6-mer frequency, TF over GST control) | 1.24 fold enrichment (6-mer frequency, TF over GST control) | 1.23 fold enrichment (6-mer frequency, TF over GST control) | 1.11 fold enrichment (6-mer frequency, TF over GST control) | 1.3 fold enrichment (6-mer frequency, TF over GST control) | 1.14 fold enrichment (6-mer frequency, TF over GST control) | 1.25 fold enrichment (6-mer frequency, TF over GST control) | 1.18 fold enrichment (6-mer frequency, TF over GST control) | 1.19 fold enrichment (6-mer frequency, TF over GST control) | 1.32 fold enrichment (6-mer frequency, TF over GST control) | 1.18 fold enrichment (6-mer frequency, TF over GST control) | 1.26 fold enrichment (6-mer frequency, TF over GST control) | 1.21 fold enrichment (6-mer frequency, TF over GST control) | 1.21 fold enrichment (6-mer frequency, TF over GST control) | 1.19 fold enrichment (6-mer frequency, TF over GST control)
CGACAC | 1.21 fold enrichment (6-mer frequency, TF over GST control) | 1.13 fold enrichment (6-mer frequency, TF over GST control) | 1.15 fold enrichment (6-mer frequency, TF over GST control) | 1.21 fold enrichment (6-mer frequency, TF over GST control) | 1.14 fold enrichment (6-mer frequency, TF over GST control) | 1.15 fold enrichment (6-mer frequency, TF over GST control) | 1.04 fold enrichment (6-mer frequency, TF over GST control) | 1.16 fold enrichment (6-mer frequency, TF over GST control) | 1.08 fold enrichment (6-mer frequency, TF over GST control) | 1.21 fold enrichment (6-mer frequency, TF over GST control) | 1.19 fold enrichment (6-mer frequency, TF over GST control) | 1.15 fold enrichment (6-mer frequency, TF over GST control) | 1.16 fold enrichment (6-mer frequency, TF over GST control) | 1.19 fold enrichment (6-mer frequency, TF over GST control) | 1.2 fold enrichment (6-mer frequency, TF over GST control) | 1.28 fold enrichment (6-mer frequency, TF over GST control)
